NPC1 prom act – activates the NPC1 promoter; Potency, µM (series often up to 9.22 µM), hits mostly activators; Huh7 NPC1 promoter luciferase reporter, 24 h; 320,000 tested, 2.4% active; note: nearly all actives have a fitted effect of over 60% in size
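Readout is luciferase luminescence, reflecting NPC1 promoter activation in stably transfected Huh7 cells after 24 h compound exposure at 37 °C in reduced-serum medium with 10% FBS.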
ELG1 genotoxic – induces genotoxicity in HEK293T cells with luciferase-tagged ELG1. HEK293T ELG1-luciferase reporter, luminescence, 16 h. Potency, µM (series often up to 46 µM), hits mostly activators. 330,000 tested, 1.3% active. AID 504466; note: nearly all actives have a fitted effect of over 60% in size
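ELG1-luciferase HEK293T cells, 2,000/well; compound pinned in; 16 hr, 37 °C, 5% CO2; ONE-Glo, 30 min RT; luminescence on CCD imager.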
Rab9 promoter act – activates the Rab9 promoter; Potency, µM (titrated, usually from 9.22 µM), hits mostly activators; Huh7 Rab9 promoter-luciferase reporter, luminescence, 24 h; 320,000 tested, 2.8% active; note: nearly all actives have a fitted effect of over 60% in size
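Stable Rab9-luc Huh7, 1500 cells/well, 2 h settle; cmpd in DMSO, 24 h, 37 °C/5% CO2; luciferase reagent 10 min RT; luminescence.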
FLuc modulator – inhibits or activates purified firefly luciferase, miR-21 counter-screen. P08659. purified FLuc, Km substrates, luminescence inhibition. Potency, µM (top dose mostly 57.5 µM), actives largely listed as inhibitors. 360,000 tested, 6.9% active. AID 588342; note: nearly all actives have a fitted effect of over 55% in size
Target sequence (P08659 whole entry, looked up): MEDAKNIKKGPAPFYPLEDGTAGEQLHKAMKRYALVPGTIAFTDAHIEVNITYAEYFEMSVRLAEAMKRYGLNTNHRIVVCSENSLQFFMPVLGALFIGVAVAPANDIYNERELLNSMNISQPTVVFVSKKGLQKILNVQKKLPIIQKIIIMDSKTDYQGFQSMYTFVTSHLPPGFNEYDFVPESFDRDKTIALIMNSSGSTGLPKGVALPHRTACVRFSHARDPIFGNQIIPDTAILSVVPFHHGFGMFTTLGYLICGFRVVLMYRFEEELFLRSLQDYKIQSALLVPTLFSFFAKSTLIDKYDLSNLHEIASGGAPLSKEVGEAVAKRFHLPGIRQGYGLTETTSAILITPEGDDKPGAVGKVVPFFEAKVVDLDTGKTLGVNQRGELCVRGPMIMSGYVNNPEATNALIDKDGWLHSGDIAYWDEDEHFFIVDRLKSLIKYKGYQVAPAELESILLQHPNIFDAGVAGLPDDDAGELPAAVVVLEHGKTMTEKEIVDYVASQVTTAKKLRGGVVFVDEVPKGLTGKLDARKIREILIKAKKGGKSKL
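Biochemical qHTS of compounds, final roughly 60 µM downward over six points, against 10 nM purified firefly luciferase using Km concentrations of substrates (10 uM D-luciferin, 10 uM ATP) in Tris acetate pH 7.5 buffer; luminescence output.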
ELG1 DNA repair – ELG1-dependent DNA repair inhibition. HEK293T ELG1-luciferase reporter, luminescence, 16 h; DNA damage induced by 5-fluorouridine. Potency, µM (series often up to 46.1 µM), hits mostly inhibitors. 330,000 tested, 2.3% active; note: nearly all actives have a fitted effect of over 55% in size
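HEK293T cells expressing luciferase-tagged ELG1 (2,000/well) received 5-Fluorouridine plus compound or DMSO for 16 hr at 37 °C. Luciferase was read by ONE-Glo luminescence after 30 min at room temperature.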
SMN2 splice up – enhancers of SMN2 splice variant expression; HEK293 SMN2-luciferase splicing reporter, luminescence, 30-36 h; AID 1458; Potency, µM (top dose mostly 46.1 µM), most hits filed as activators; 210,000 tested, 2.8% active; note: nearly all actives have a fitted effect of over 55% in size
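qHTS luciferase splicing reporter: luminescence rises when SMN2 exon 7 is included in transfected HEK293 cells. Compound exposure lasted 30-36 h at 37C, with 4.5 mM final sodium butyrate as control, followed by a ONE-Glo read.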
Each line names hits and unclear results; the compound was inactive in the other large screens. Hits are enriched below; roughly 9.2% of the tested compounds scored in any of these assays. Calls come from the whole dose curve; as a rule, active = well fitted curve in the direction sought with a large enough effect; inconclusive = small, poorly fitted or top-dose-only effect, or another doubt; inactive = no such curve, though single readings can be large; an effect the other way counts as inactive or inconclusive.

Cc1nc2c(-c3ccc(F)cc3)c(C)nn2c(N2CCOCC2)c1C	ELG1 DNA repair inconclusive
CCOc1ccc(CNC(=O)CCn2c(=O)c3cccn3c3ccc(F)cc32)cc1	none (no result: NPC1 prom act, ELG1 genotoxic, Rab9 promoter act, ELG1 DNA repair, SMN2 splice up)
S=c1nccc(-c2ccc3c(c2)CCO3)[nH]1	ELG1 DNA repair inconclusive (no result: SMN2 splice up)
Cc1cc(N)n2ncc(-c3ccc(F)cc3)c2n1	NPC1 prom act inconclusive, ELG1 genotoxic 16µM, Rab9 promoter act 3.2µM, FLuc modulator 11µM, ELG1 DNA repair inconclusive, SMN2 splice up inconclusive
CCOC(=O)c1nnn(CC(=O)N2N=C(c3ccccc3)CC2c2ccccc2)c1C(=O)OCC (stereo not given)	none
Cc1ccc(CNC(=O)c2c3c(nc4ccccc24)C(=O)N(C2CCCCC2)C3)cc1	none (no result: NPC1 prom act, ELG1 genotoxic, Rab9 promoter act, ELG1 DNA repair, SMN2 splice up)
Nc1c(Cl)ncnc1N/N=C/c1ccc(O)cc1	ELG1 genotoxic inconclusive, FLuc modulator 13µM, ELG1 DNA repair inconclusive (no result: SMN2 splice up)
c1ccc2c(c1)Cc1cc3ccccc3nc1-2	NPC1 prom act 1.26µM, ELG1 genotoxic 3.66µM, Rab9 promoter act 0.398µM, FLuc modulator 0.953µM, ELG1 DNA repair inconclusive, SMN2 splice up 3.98µM
CCCc1cc(C(=O)Nc2ccc(F)cc2F)no1	ELG1 genotoxic 12µM, Rab9 promoter act inconclusive, FLuc modulator 11µM, ELG1 DNA repair inconclusive
CS(=O)(=O)c1cccc(C(=O)Nc2cccc(-c3nc4ccccc4[nH]3)c2)c1	FLuc modulator 12µM (no result: SMN2 splice up)
Cc1ccc(O)c(NC(=O)CCC2CCCCC2)c1	NPC1 prom act inconclusive, ELG1 genotoxic inconclusive, FLuc modulator 7.57µM, ELG1 DNA repair inconclusive
CCOC(=O)Cc1csc(NC(=S)NC(=O)c2cc(OC)cc(OC)c2)n1	ELG1 DNA repair inconclusive
O=C(NC1=NCCS1)c1ccc(Cl)c(Cl)c1	NPC1 prom act 0.63µM, ELG1 genotoxic inconclusive, Rab9 promoter act 0.63µM, FLuc modulator 4.8µM, ELG1 DNA repair inconclusive (no result: SMN2 splice up)
O=C(CCN1C(=O)/C(=C/c2ccccc2)SC1=S)Nc1ccccn1	none (no result: SMN2 splice up)
O=C(N/N=C/c1ccc([N+](=O)[O-])s1)c1cccc(Br)c1	ELG1 DNA repair 10µM
Cc1nnc(SC(C)C(=O)Nc2ncc(Cl)cc2Cl)n1Cc1ccccc1 (stereo not given)	none
CCCc1cc(C(=O)Nc2cccnc2)no1	ELG1 genotoxic inconclusive, FLuc modulator 15µM, ELG1 DNA repair inconclusive
COc1ccc(NC(=O)CCOc2ccccc2F)cc1S(=O)(=O)N1CCCCC1	ELG1 DNA repair 23µM (no result: NPC1 prom act, Rab9 promoter act, FLuc modulator, SMN2 splice up)
COc1ccccc1C1=NC(c2ccc(F)cc2)N=C1C (stereo not given)	Rab9 promoter act inconclusive, FLuc modulator inconclusive
COc1ccc(C2CC(=O)N(CC(=O)Nc3ccc(C)c(Cl)c3)c3ccccc3S2)cc1OC (stereo not given)	none (no result: NPC1 prom act, ELG1 genotoxic, Rab9 promoter act, ELG1 DNA repair)
CCCc1cc(C(=O)Nc2ccc(C#N)cc2)no1	ELG1 DNA repair inconclusive (no result: SMN2 splice up)
COc1cc(NC(=O)CN(C)S(=O)(=O)c2ccc(-c3ccc(=O)[nH]n3)s2)cc(OC)c1	ELG1 DNA repair inconclusive (no result: SMN2 splice up)
Cc1ccccc1C(=O)N1CCC(C(=O)NC(C)c2ccc(-n3ccnc3)cc2)CC1 (stereo not given)	none (no result: SMN2 splice up)
CN(CC(=O)Nc1ccc(Cl)c(C(F)(F)F)c1)C(=O)c1cn2ccccc2n1	ELG1 genotoxic 23µM, FLuc modulator inconclusive (no result: SMN2 splice up)
Cc1ccc(CNCC(=O)Nc2ccc(C)cc2Br)cc1	FLuc modulator inconclusive, ELG1 DNA repair inconclusive
CCOCCCNC(=O)c1cc(Nc2ccc(OC)cc2OC)nc2ccccc12	FLuc modulator inconclusive (no result: SMN2 splice up)
Cc1nn(CCC(=O)Nc2ccc(Cl)cc2)c(C)c1S(=O)(=O)N1CCCCC1	none (no result: NPC1 prom act, ELG1 genotoxic, Rab9 promoter act, ELG1 DNA repair, SMN2 splice up)
COc1ccc(N2CCN(C(=O)c3ccc(-c4nc5ccccc5s4)o3)CC2)cc1	FLuc modulator 9.53µM (no result: SMN2 splice up)
CCc1nn2c(=O)cc(COC(=O)COc3ccc(OC)cc3)nc2s1	none (no result: NPC1 prom act, ELG1 genotoxic, Rab9 promoter act, ELG1 DNA repair, SMN2 splice up)
O=C1C2C3C=CC(CC3)C2C(=O)N1c1ccc(Cl)cc1Cl (stereo not given)	FLuc modulator 15.1µM (no result: SMN2 splice up)
CCOc1ccc(S(=O)(=O)N2CCN(CC(O)COc3cccc([N+](=O)[O-])c3)CC2)cc1 (stereo not given)	ELG1 DNA repair 14.6µM (no result: SMN2 splice up)
Cc1nc(NC(=S)Nc2ccccc2)sc1C	NPC1 prom act inconclusive, Rab9 promoter act inconclusive, FLuc modulator 2.7µM, ELG1 DNA repair inconclusive, SMN2 splice up 16µM
CCCc1cc(C(=O)Nc2cccc(C(C)=O)c2)no1	NPC1 prom act 3.2µM, ELG1 genotoxic inconclusive, Rab9 promoter act inconclusive, FLuc modulator inconclusive, ELG1 DNA repair inconclusive
